Assay results from PubChem BioAssay (NCI).
This is part of a sample that, as a whole, favours compounds with a hit. Of some 83,000 tested, about 20% had one in any assay.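 Negative percent growth values reflect cell death: -40 means 40% of the cells present at the start died, and -100 means all died.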 Values without a mark were called inactive. Activity calls are given as the source filed them. The calls were made as follows: active = growth percent below 10; inactive = the rest.

What was measured:
Test in all cases: NCI-60 one-dose screen, 48 h (100 = growth as untreated, 0 = no growth, -100 = all killed)
Settings in all cases: 10 µM
[1] = tested on: EKVX NSCLC
[2] = tested on: SN12C renal
[3] = tested on: UO-31 renal
[4] = tested on: TK-10 renal
[5] = tested on: ACHN renal
[6] = tested on: CAKI-1 renal
[7] = tested on: A498 renal
[8] = tested on: CCRF-CEM leukemia
[9] = tested on: MOLT-4 leukemia
[10] = tested on: SR leukemia
[11] = tested on: RPMI-8226 leukemia
[12] = tested on: OVCAR-8 ovarian
[13] = tested on: OVCAR-5 ovarian
[14] = tested on: OVCAR-4 ovarian
[15] = tested on: SK-OV-3 ovarian
[16] = tested on: IGROV1 ovarian
[17] = tested on: OVCAR-3 ovarian
[18] = tested on: HS 578T breast
[19] = tested on: NCI/ADR-RES ovarian
[20] = tested on: T-47D breast

SMILES | growth [1] | growth [2] | growth [3] | growth [4] | growth [5] | growth [6] | growth [7] | growth [8] | growth [9] | growth [10] | growth [11] | growth [12] | growth [13] | growth [14] | growth [15] | growth [16] | growth [17] | growth [18] | growth [19] | growth [20]
Cc1cccc(Cl)c1NC(=O)c1ccc2nc(NC(=O)NC3CCN(C)CC3)sc2c1 | 90.9% | 73.8% | 84.1% | 83.8% | 102% | 100% | 104% | 83% | 77.9% | 86.7% | 87.7% | 94.6% | 71.1% | 99.5% | 61.8% | 86% | 116% | 48.6% | 106% | 66%
COc1ccc2c(c1)N(CCO)C1=C(C(=O)OC1)C2c1ccc(OC)c(OC)c1 (stereo not drawn) | 67% | 60.8% | 60.9% | 59.3% | 43.7% | 52.3% | 14.9% | 34.2% | 43.4% | 21% | 62.9% | 48.7% | 47.7% | 64.6% | 40.5% | 53.4% | -18.2% (active) |  | 71.8% | 45.5%
COc1ccc2c(c1)sc1nc(-c3ccccc3)c(-c3ccc(O)c(OC)c3)n12 | 88.4% | 96.3% | 99.8% | 120% | 101% | 77.5% | 76.6% | 78.1% | 71.2% | 17.2% | 78.5% | 97.5% | 107% | 102% | 96% | 72.8% | 83.5% | 84.6% | 64.6% | 111%
COc1cc(C)ccc1C(=O)c1ccc(C)cc1OC | 31.2% | 43.2% | 31.4% | 38.3% | 60.8% | 23.4% | -4.5% (active) | 14.4% | 32.3% | -10.2% (active) | 21.9% | 23.9% | 46.8% | 63.1% | 17.1% | 37.2% | -39.2% (active) | -12.6% (active) | -2.71% (active) | 50.6%
COC(=O)c1c(-c2ccccc2)csc1NC(=O)c1c(-c2ccccc2)noc1C | 58.7% | 44.8% | 26% | 55.9% | 31.5% | 6.32% (active) | 67.8% | 35% | 15.9% | -17.2% (active) | 27.9% | 25.6% | 63% | 79.9% | 58.6% | 20.6% | 36.7% | 65.9% | 36.8% | 71.8%
CN1c2ccccc2[C@]2(Cc3ccccc3)Cc3ccccc3N[C@H]12 | 114% | 109% | 73.4% | 114% | 103% | 112% | 113% | 92.2% | 90.2% | 91.2% | 98.9% | 106% | 93.8% | 91% | 122% | 88.8% | 120% | 110% | 107% | 109%
COc1ccc(-c2nc3sccn3c2-c2nc3c([nH]2)C(=O)c2ccccc2C3=O)cc1 | 83.1% | 86% | 71.3% | 111% | 86.4% | 84.7% | 49.7% | 79.9% | 76% | 76.6% | 74.7% | 96.2% | 89.8% | 84.1% | 109% | 105% | 114% | 90.6% | 86.5% | 72%
CN(C)CCN1C(=O)c2cccc3c(-c4ccc5ncn(C6CCCCC6)c5c4)ccc(c23)C1=O | 29.8% | 19.3% | 2.42% (active) | 26.7% | 13.8% | 25% | 4.69% (active) | 15.4% | -18.7% (active) | 3.59% (active) | 7.51% (active) | 14.7% | 35.8% | 30.8% | 23% | 20.4% | 37.6% | 40.8% | 20.1% | 27.8%
CCN(CC)CCOc1nc2ccc(OC)cc2c2c1-c1ccc(OC)cc1C2=O | 25.2% | 29.3% | -44.4% (active) | 8.74% (active) | -93% (active) | -4.67% (active) | 25.4% | 5.22% (active) | 3.68% (active) | -14.8% (active) | -24.5% (active) | -60.1% (active) | 49.3% | -6.86% (active) | 30.9% | -48.8% (active) | -94.2% (active) | 10.3% | 0.706% (active) | 68.7%
COc1cc2c(cc1OC)N(CCO)C1=C(C(=O)OC1)C2c1ccc(Cl)c(Cl)c1 (stereo not drawn) | 87% | 108% | 82.3% | 98.7% | 107% | 107% | 89.3% | 92.6% | 73.7% | 86% | 92.1% | 103% | 111% | 104% | 106% | 110% | 112% | 103% | 104% | 88.3%
CC(=O)c1cc(Cl)ccc1O | 108% | 110% | 78.3% | 98.9% | 99.8% | 107% | 100% | 100% | 101% | 104% | 105% | 109% | 94.3% | 120% | 111% | 116% | 102% | 104% | 104% | 99.7%
O=C1OCC2=C1C(c1cccc(Cl)c1)c1cc3c(cc1N2CCO)OCO3 (stereo not drawn) | 56.6% | 42.9% | 45.1% | 58.2% | 46.3% | 39.6% | -7.88% (active) | 9.39% (active) | 26.4% | 32.5% | 22.4% | 25.1% | 31.2% | 64.5% | 19.4% | 44% | -50.6% (active) | -5.17% (active) | -11% (active) | 62.6%
COc1ccc2c(c1)C(=O)c1c-2c(=O)n(CCCN(C)C)c2cc(OC)c(OC)cc12 | 113% | 53.1% | 64.6% | 102% | 31.9% | 10.6% | 85.5% | 15.4% | 13.8% | 1.53% (active) | 66.6% | 62.1% | 130% | 74.4% | 69.9% | 67.2% | 94.9% | 119% | 58.7% | 81.2%
Cc1nc2oc3ccccc3c(=O)c2cc1C(=O)NCc1ccccc1 | 69.3% | 99% | 63.3% | 87.6% | 63.3% | 52% | 92.5% | 76.9% | 66.7% | 69.7% | 80.4% | 90.4% | 81.8% | 67.9% | 110% | 102% | 93.3% | 105% | 55.4% | 53.9%
CCCCCCCCCCCCCC[n+]1ccc(C(N)=O)cc1 | 1.08% (active) | 8.7% (active) | 50.7% | -65.2% (active) | 65.6% | 15.6% | 52.3% |  | -34.8% (active) | -15.8% (active) | -41.2% (active) | 1.18% (active) | -4.86% (active) | 32.4% | 34.3% | 110% | -27.1% (active) | -14.5% (active) | 96.1% | 
COc1cc(NC(=O)CSc2nc3ccccc3c(=O)n2CCc2ccccc2)cc(OC)c1OC | 65.3% | 25.9% | -63.2% (active) | -2.38% (active) | -41.6% (active) | 45.4% | -21.8% (active) |  |  |  |  | 30% | 65.9% | 53.8% | -37.5% (active) | 8.76% (active) | -30.6% (active) | 36.6% | 36.5% | -1.62% (active)
